# Screening results as filed in PubChem BioAssay.
# Compounds with a hit are over-represented: about 12% of the library has one in this group of screens.
# Sm TGR block = qHTS Assay for the Inhibitors of Schistosoma Mansoni Peroxiredoxins; Schistosoma mansoni thioredoxin glutathione reductase (TGR), Q962Y6; purified TGR, DTNB reduction, TNB absorbance 405 nm; Potency, µM (top dose mostly 114 µM), for inactives: top-dose activity change, negative = inhibition, actives largely listed as inhibitors; hit rate 3% among 360,000; note: % is set by controls: 0 for no effect and ±100 for the full control effect; nearly all actives have a fitted effect of over 60% in size
#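 First, TGR (20 nM dispensed) and NADPH were mixed with compound. Second, a 15 min room-temperature incubation followed. Third, further NADPH and then DTNB were added to start the reaction. Finally, TNB absorbance was monitored kinetically.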
# AmpC detergent = qHTS Inhibitors of AmpC Beta-Lactamase (assay with detergent) | Potency, µM (titrated, usually from 114 µM), inactives show at the top dose activity change, negative = inhibition, most hits filed as inhibitors | AID 485294, 2010 | hit rate 0.041% among 370,000 | P00811 | AmpC hydrolysis of nitrocefin, absorbance 480 nm, 0.01% Triton;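 note: 0% = no-compound wells and -100% = no-enzyme wells; nearly all actives have a fitted effect of over 25% in size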
# Target sequence (P00811 whole entry, looked up): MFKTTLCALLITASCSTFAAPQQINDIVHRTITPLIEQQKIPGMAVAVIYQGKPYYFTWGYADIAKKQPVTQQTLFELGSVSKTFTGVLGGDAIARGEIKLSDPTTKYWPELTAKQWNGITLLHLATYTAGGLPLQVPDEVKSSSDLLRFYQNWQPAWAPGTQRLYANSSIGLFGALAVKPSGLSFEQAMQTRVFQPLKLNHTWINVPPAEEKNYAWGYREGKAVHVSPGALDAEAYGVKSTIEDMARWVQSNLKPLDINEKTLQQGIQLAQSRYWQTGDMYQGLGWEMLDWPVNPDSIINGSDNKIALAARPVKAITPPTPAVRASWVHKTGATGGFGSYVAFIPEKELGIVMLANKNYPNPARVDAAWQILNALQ
#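 20 mM phosphate pH 7.0 + 0.01% (detergent screen) or 0.0001% Triton X-100; 5.3 nM AmpC reagent; cpd preinc 15 min RT; nitrocefin (800 uM stock) to start; A480 q20 s × 4 min; Activity was normalised to no-enzyme and no-compound control wells.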
# Pf growth 48h = Primary qHTS for delayed death inhibitors of the malarial parasite plastid, 48 hour incubation | P. falciparum luciferase growth in erythrocytes, 48 h | Potency, µM (series often up to 28.7 µM), without a hit: at the top dose activity change, negative = inhibition, actives largely listed as inhibitors | hit rate 5.9% among 310,000 | AID 504832, 2011; note: % is set by controls: 0 for no effect and ±100 for the full control effect
#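 Luciferase-expressing parasites in RBCs, 2% Hct / 0.1% parasitemia final; RPMI 1640 + 0.5% Albumax; 37 C, 5% CO2, one generation; luminescence read-out, lower signal = inhibition.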
# Pf growth 96h = Primary qHTS for delayed death inhibitors of the malarial parasite plastid, 96 hour incubation; P. falciparum luciferase reporter growth, 96 h; Potency, µM (doses to about 28.7 µM), inactives show at the top dose activity change, negative = inhibition, usual class: inhibitors; hit rate 6.9% among 320,000; note: % is set by controls: 0 for no effect and ±100 for the full control effect
#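 Two-generation exposure (96 h) targets delayed-death phenotype. Reporter parasites carrying integrated firefly luciferase, in red cells at 2% hematocrit and 0.05% parasitemia final, kept at 37 C, 5% CO2; luminescence loss indicates inhibition.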
# AmpC no deterg = qHTS Inhibitors of AmpC Beta-Lactamase (assay without detergent) | P00811 | AID 485341, 2010 | Potency, µM (series often up to 57.1 µM), inactives show at the top dose activity change, negative = inhibition, actives largely listed as inhibitors | hit rate 0.52% among 330,000 | AmpC nitrocefin hydrolysis, absorbance 480 nm, 0.0001% Triton;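 note: plate controls were no compound for no effect and no enzyme for full effect; nearly all actives have a fitted effect of over 20% in size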
#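 20 mM phosphate pH 7.0 + 0.01% (detergent screen) or 0.0001% Triton X-100; 5.3 nM AmpC reagent; cpd preinc 15 min RT; nitrocefin (800 uM stock) to start; A480 q20 s × 4 min; Activity was normalised to no-enzyme and no-compound control wells.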
# SARS PLP yeast = qHTS of Yeast-based Assay for SARS-CoV PLP; S. cerevisiae expressing SARS-CoV PLpro, growth rescue; Potency, µM (series often up to 32.9 µM), without a hit: at the top dose activity, positive = growth rescue, usual class: activators; hit rate 0.19% among 330,000; calls by dose curve; note: 0% is about no effect; nearly all actives have a fitted effect of over 55% in size
# Starred values were filed as active, the others as inactive; ? = inconclusive; . = not tested or not shown; [ ] = dose if it differs, or a comment. Unless noted, calls come from the whole dose curve; as a rule, active = well fitted curve in the direction sought with a large enough effect; inconclusive = small, poorly fitted or top-dose-only effect, or another doubt; inactive = no such curve, though single readings can be large; an effect the other way counts as inactive or inconclusive. Potency is the fitted concentration of half-maximal effect.
SMILES,Sm TGR block,AmpC detergent,Pf growth 48h,Pf growth 96h,AmpC no deterg,SARS PLP yeast
CCn1ncc(Cl)c1C(=O)NC(=S)Nc1ccccc1Br,28µM*,-1%,-9%,?,-33%,2%
CCCCNC(=S)N/N=C/c1ccc(OCC(=O)Nc2c(C)cc(C)cc2C)c(OC)c1,14%,-10%,-2%,29%,-8%,0%
O=C(CSCc1ccc(F)cc1)Nc1ccc(F)cc1,5%,-20%,1%,6.6µM*,-11%,19%
COc1ccc2c(c1OC)C(=O)N1N=C(c3ccccc3)CC21 (centres undefined),1%,1%,4.1µM*,?,-13%,-8%
N#Cc1ccc2c(c1)C[C@]1(CCCCN3C(=O)c4ccccc4C3=O)OC3=C(C(=O)OC4(CCCCC4)C3)C2O1,-34%[22.9 µM],?,?,?,-52%[11.4 µM],-3%[6.58 µM]
CCCSC1=C(C#N)C(c2ccccc2OCC)CC(=O)N1 (centres undefined),2%,-1%,?,5.2µM*,-11%,1%
Cc1ccsc1CN(C)C(=O)CN1C(=O)NC(c2ccccc2)(c2ccccc2)C1=O,3%,6%,13µM*,9.3µM*,0%,0%
CCCCOc1ccc(C(=O)N/C(=C\c2cccc([N+](=O)[O-])c2)C(=O)OCCC)cc1,8%,-2%,?,1.7µM*,-21%,6%
CCc1ccc(OCC(=O)NC(NC(=S)Nc2ccc(Cl)cc2)C(Cl)(Cl)Cl)cc1 (centres undefined),3%,-16%,?,13µM*,-53%,-5%
CC(C)(C)c1ccc(O)c(CN2CCN(c3ccccc3)CC2)c1,25%,-2%,2.1µM*,1%,-22%,-5%
Cc1nc(C)c(-c2nnc(-c3ccc(C(C)(C)C)cc3)o2)cc1C(=O)NN,-11%,?,?,5%,151%,15%
O=C(Nc1nc(-c2ccccc2)cs1)Nc1ccc(F)cc1F,53%,-2%,21%,-14%,20µM*,-13%
O=C1CCC(=O)N1c1ccccc1,0%,-2%,-10%,-42%,-5%,2%
O=C(CSc1nnc(-c2ccccc2F)n1C1CC1)Nc1cccnc1Cl,-1%,-7%,-7%,?,-3%,-1%
Oc1ccc(/C=N/Nc2ccnc3cc(Cl)ccc23)c(O)c1,6%,-6%,0.59µM*,0.37µM*,-49%,1%
Cc1ccc2nc(N3C(=O)C(O)=C(C(=O)c4ccco4)C3c3ccc(C)o3)sc2c1 (centres undefined),32µM*,5%,59%,5.2µM*,-47%,-17%
NC(N)=NCC1COc2ccccc2O1 (centres undefined),.,.,?,2.1µM*,.,.
Cc1cccc(C)c1NC(=O)CCCn1c(=O)c2cccn2c2ccccc21,-14%,15%,.,.,.,.
O=C(Cn1cnc2sc(-c3ccccc3)cc2c1=O)NCc1ccccc1,2%,?,.,40%,-28%,2%
Cc1ccc2c(CNCc3ccccc3)cc(=O)oc2c1,8%,2%,-28%,?,23%,-13%
Cc1ccc2c(c1)c1c(c(=O)n(-c3cccc(Cl)c3)c(=O)n1CC(=O)NCC1CCCO1)n2C (centres undefined),-11%,12%,.,.,.,.
Cc1ccc(/C=N/NC(=O)c2ccccc2OCc2ccc(F)cc2)o1,-14%,-12%,?,?,-24%,-46%
COc1ccc(-c2nc(NC(=O)c3ccccc3)sc2-c2ccc([N+](=O)[O-])cc2)cc1,-23%,?,-13%,?,-24%,6%
NS(=O)(=O)c1ccc(NCc2ccccc2OCc2ccccc2F)cc1,3%,-2%,35%,118%,-41%,-2%
CC(=O)Oc1ccc(C)cc1-n1nc2ccccc2n1,9%,-7%,205%,-11%,14%,-42%
SMILES,Sm TGR block,AmpC detergent,Pf growth 48h,Pf growth 96h,AmpC no deterg,SARS PLP yeast
COc1cccc(OC)c1C(=O)N1CCOCC1,1%,1%,-8%,15µM*,-13%,-1%
Cc1cccc(C)c1OCCn1c(C2CC(=O)N(Cc3ccc(F)cc3)C2)nc2ccccc21 (centres undefined),-4%,-9%,.,.,.,.
O=C(Cc1ccc(Cl)cc1)NC1CCCN(Cc2ccccc2F)C1 (centres undefined),-1%,?,9%,69%,32%,3%
CCOc1nc(NCCO)nc(NCCC2=CCCCC2)n1,-1%,-11%,?,8.3µM*,-2%,1%
O=C1/C(=C\c2cc(Br)cc(Br)c2O)SC(=S)N1Cc1ccccc1,40µM*,-4%,?,11%,-40%,-2%
COCCn1c(N)c(N(Cc2ccccc2)C(=O)c2ccc3ccccc3c2)c(=O)[nH]c1=O,-2%,10%,10µM*,?,-2%,-4%
CCC(=O)Nc1nnc(SCC(=O)Nc2ccc(F)cc2)s1,2%,?,-1%,46%,-43%,-2%
CCCCC1=CC2=CC(=O)C(C)(OC(=O)CC)C(=O)C2=CN1CC(C)C (centres undefined),-10%,-4%,?,?,36%,0%
CCCCN(C)C(=O)C1CCCN(c2ncnc3onc(C)c23)C1 (centres undefined),10%,26%,.,.,.,.
CN(C)S(=O)(=O)c1cccc(NC(=O)c2cc(-c3cccs3)nn2-c2ccccc2)c1,5%,4%,?,15µM*,-12%,4%
CCSc1nc(NCCN(C)C)c2c3c(sc2n1)COC(C)(CC)C3 (centres undefined),?,8%,3.3µM*,12µM*,64%,1%
CCOC(=O)C1C(C(=O)OCC)C1(c1ccccc1)c1ccccc1 (centres undefined),-8%,-7%,?,3%,10%,-33%
Cc1cccn2c(=O)c3cc(C(=O)NCC4CCCO4)c(=N)n(CCc4ccccc4)c3nc12 (centres undefined),2%,0%,4.7µM*,?,-6%,0%
S=C(c1ccc2c(c1)OCO2)N1CCCCCC1,-23%,-2%,.,12µM*,-12%,6%
CCOc1cc(CN2CCC(CO)(Cc3cccc(C(F)(F)F)c3)CC2)ccc1OC,4%,8%,?,10µM*,89%,0%
